The values that follow come from PubChem BioAssay AID624267 (The Scripps Research Institute Molecular Screening Center, 2012).

The whole screen tested about 360,000 compounds, of which about 1,400 (0.39%) were called active. Shown is part of a subset that was picked to be rich in actives. A number with no mark means an inactive call. Rule as the data show it: active = inhibition above about 21%; inactive = the rest.

The target in this assay is Receptor-interacting serine/threonine-protein kinase 2 (Homo sapiens) (UniProt O43353). Put plainly: inhibitors of RIPK2 association with NOD2 – fluorescence, CHO cells, BLA complementation, primary screen (AID 624267).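 Also: 0% = vehicle only and 100% = reference blocker.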 The settings on record: CHO BLA complementation NOD2-RIPK2, CCF4 ratio; at 4.98 µM; stronger effect = higher value.
Sequence of Receptor-interacting serine/threonine-protein kinase 2 (Homo sapiens) (O43353 whole entry, looked up): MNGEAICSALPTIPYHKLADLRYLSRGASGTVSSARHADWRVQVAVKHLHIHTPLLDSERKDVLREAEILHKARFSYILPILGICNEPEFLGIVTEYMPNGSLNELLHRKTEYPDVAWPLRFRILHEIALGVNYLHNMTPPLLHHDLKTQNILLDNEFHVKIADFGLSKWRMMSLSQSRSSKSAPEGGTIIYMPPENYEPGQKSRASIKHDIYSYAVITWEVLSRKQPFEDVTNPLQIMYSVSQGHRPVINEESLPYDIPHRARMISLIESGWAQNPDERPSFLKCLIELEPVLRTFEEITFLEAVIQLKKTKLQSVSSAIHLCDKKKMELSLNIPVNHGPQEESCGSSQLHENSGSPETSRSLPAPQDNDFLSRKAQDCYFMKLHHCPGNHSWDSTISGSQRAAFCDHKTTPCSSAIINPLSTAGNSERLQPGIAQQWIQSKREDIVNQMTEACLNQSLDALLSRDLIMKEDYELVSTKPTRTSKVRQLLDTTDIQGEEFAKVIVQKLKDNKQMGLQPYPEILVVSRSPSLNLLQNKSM
With `CCOC(=O)[C@]12Cc3ccccc3[C@H]1N(C1CCCCC1)C(=O)c1cc(OC)ccc12`, the inhibition (commonly the drop in the measured response relative to a control, in per cent) was 43.5% (active).

For the molecule `CNCC(O)c1cc(F)c(OCc2ccccc2)c(OCc2ccccc2)c1F` (stereo not given), the inhibition was -9.31%.

As for `CN(C)CC1Oc2ccccc2OC1(O)c1ccccc1` (stereo not given), the inhibition is 54.1% (active).

`CC(=O)OC1C2(CC3N4C(=O)C5(CO)SSC4(CC31O)C(=O)N5C)OC(C)C(C)(C)C2=O` (stereo not given): the inhibition is 63.9% (active).

`COc1cc(OC)cc(C2(C#N)CCN(C)CC2)c1`: the inhibition is -12.2%.

Take `CC[C@H]1CC2CN3CCc4c([nH]c5ccccc45)C(C(=O)OC)(C2)C13` (stereo not given in full): the inhibition is -13.6%.

As for `COC(=O)C1=C(c2ccc(Cl)c(C(F)(F)F)c2)C[C@@H]2CC[C@H]1N2C(=O)NC1CC1`, the inhibition was -1.54%.

With `CCN1CCN(Cc2cc(OC)c3c(c2)OCO3)CC1`, the inhibition is -5.64%.

`Cc1ccc2c(c1)C1CN(C)CCC1N2C(=O)Cn1nnc(-c2ccccc2F)n1` (stereo not given): the inhibition was -3.9%.

Take `CCOC(=O)[C@]12Cc3cc(OC)ccc3[C@H]1N(C(C)C)C(=O)c1ccccc12`: the inhibition was -1.01%.

With `c1ccc(CCNC2CCCCCC2)cc1`, the inhibition was -21.6%.

`COc1ccccc1NC(=O)N1C[C@@H]2C[C@@H](C1)c1cccc(=O)n1C2`: the inhibition was -9.61%.

Regarding `CC(=NCc1ccc2c(c1)OCO2)c1c(O)[nH]c(=O)[nH]c1=O`, the inhibition was 4.27%.

With `CC(C(=O)Nc1ccc(Cl)cc1Cl)N1CC=C(c2ccccc2)CC1` (stereo not given), the inhibition was -16.5%.

For `CCOC(=O)c1cccc(C2=C(CNC(=O)c3ccncc3)[C@H]3CC[C@@H](C2)N3Cc2ccccc2)c1`, the inhibition was -12.2%.
